Measured values taken from ChEMBL document CHEMBL1961873, “Compounds: GSK PKIS; Assays: Nanosyn kinase panel” (2012).

Experiments:
[1] = biological target: T1, Ephrin type-B receptor 2 (Homo sapiens) (UniProt P29323); settings: at 1 µM
T1 sequence (whole entry): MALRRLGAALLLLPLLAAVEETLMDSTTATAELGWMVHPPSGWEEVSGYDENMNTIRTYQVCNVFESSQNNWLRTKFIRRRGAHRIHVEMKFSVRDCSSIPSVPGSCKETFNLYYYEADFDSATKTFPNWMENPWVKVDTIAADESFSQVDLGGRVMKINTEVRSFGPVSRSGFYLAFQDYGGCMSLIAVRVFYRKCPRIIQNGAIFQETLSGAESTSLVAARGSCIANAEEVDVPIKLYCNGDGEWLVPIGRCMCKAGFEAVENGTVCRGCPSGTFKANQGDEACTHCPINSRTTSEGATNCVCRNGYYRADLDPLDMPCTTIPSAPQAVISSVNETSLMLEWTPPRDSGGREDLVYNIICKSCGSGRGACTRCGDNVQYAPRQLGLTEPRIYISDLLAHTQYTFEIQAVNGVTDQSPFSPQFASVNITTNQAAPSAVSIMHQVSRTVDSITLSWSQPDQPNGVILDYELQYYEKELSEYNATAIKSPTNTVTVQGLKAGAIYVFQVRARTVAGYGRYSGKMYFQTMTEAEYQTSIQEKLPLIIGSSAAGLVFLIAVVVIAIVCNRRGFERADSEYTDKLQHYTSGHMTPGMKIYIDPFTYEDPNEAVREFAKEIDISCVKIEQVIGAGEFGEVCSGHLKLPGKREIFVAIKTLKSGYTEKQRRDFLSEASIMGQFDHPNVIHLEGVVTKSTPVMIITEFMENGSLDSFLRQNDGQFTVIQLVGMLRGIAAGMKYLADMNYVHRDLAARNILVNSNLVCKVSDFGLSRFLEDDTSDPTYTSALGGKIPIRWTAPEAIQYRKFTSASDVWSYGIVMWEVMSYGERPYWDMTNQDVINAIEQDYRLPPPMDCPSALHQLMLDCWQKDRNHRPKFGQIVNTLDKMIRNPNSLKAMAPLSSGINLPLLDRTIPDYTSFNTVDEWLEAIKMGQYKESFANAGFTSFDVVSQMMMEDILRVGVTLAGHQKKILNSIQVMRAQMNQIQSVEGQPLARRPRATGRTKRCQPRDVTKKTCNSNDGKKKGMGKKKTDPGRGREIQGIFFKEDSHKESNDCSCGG

[2] = biological target: T2, Ephrin type-B receptor 3 (Homo sapiens) (UniProt P54753); settings: at 0.1 µM
T2 sequence (whole entry): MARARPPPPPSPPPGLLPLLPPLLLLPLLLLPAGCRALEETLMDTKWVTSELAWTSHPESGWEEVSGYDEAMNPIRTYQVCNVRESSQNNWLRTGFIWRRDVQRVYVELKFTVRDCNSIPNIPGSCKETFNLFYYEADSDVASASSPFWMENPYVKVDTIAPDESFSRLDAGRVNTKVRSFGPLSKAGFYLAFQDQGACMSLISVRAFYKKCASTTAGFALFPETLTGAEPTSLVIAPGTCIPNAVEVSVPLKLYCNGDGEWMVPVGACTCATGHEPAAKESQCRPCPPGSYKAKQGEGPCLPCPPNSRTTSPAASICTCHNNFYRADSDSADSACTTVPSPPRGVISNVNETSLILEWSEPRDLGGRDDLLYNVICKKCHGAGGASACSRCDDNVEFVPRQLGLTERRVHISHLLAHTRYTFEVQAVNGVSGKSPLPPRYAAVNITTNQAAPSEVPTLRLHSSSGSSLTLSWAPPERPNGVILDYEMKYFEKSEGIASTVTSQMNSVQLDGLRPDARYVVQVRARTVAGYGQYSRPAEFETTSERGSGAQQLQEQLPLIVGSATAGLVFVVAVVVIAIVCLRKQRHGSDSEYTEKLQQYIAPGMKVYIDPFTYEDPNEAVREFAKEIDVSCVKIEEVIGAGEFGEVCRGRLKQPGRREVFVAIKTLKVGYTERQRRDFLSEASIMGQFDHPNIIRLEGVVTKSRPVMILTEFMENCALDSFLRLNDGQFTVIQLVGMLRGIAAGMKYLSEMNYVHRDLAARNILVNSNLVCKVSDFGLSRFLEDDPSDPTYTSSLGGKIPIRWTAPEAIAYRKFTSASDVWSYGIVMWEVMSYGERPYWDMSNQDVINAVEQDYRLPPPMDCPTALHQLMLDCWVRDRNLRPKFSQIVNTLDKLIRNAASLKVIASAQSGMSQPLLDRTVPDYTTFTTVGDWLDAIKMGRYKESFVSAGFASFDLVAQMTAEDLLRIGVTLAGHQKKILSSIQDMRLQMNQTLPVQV

[3] = biological target: T2, Ephrin type-B receptor 3 (Homo sapiens); settings: at 1 µM
[4] = biological target: T3, Ephrin type-B receptor 4 (Homo sapiens) (UniProt P54760); settings: at 0.1 µM
T3 sequence (whole entry): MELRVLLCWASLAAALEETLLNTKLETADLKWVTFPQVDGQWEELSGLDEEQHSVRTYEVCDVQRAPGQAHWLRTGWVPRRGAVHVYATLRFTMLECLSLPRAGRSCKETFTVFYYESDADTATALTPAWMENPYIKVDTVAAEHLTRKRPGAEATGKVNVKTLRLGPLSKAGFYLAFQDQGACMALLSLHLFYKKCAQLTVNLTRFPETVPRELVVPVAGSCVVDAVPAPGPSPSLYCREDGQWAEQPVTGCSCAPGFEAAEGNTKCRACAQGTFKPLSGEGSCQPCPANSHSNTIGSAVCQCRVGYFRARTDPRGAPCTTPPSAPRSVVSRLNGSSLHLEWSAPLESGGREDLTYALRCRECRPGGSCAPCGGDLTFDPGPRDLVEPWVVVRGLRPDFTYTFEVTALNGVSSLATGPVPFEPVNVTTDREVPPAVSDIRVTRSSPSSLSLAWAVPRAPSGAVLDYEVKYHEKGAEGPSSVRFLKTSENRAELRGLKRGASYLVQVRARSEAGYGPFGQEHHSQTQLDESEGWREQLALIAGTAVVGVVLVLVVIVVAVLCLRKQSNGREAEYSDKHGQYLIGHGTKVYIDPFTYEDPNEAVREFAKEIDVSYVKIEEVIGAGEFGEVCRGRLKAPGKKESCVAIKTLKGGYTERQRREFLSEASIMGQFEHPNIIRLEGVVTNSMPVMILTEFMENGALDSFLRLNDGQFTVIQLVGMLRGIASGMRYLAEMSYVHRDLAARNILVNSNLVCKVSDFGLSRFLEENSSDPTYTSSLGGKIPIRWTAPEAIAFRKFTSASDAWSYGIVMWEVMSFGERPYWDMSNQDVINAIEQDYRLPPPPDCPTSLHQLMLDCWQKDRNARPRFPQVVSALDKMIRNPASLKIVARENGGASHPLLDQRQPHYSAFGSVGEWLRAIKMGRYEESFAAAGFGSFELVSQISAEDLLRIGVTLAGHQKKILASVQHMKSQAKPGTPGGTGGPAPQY

[5] = biological target: T3, Ephrin type-B receptor 4 (Homo sapiens); settings: at 1 µM
[6] = biological target: Receptor tyrosine-protein kinase erbB-2 (Homo sapiens) (UniProt P04626); settings: at 0.1 µM
Chain of Receptor tyrosine-protein kinase erbB-2 (Homo sapiens) (P04626 whole entry): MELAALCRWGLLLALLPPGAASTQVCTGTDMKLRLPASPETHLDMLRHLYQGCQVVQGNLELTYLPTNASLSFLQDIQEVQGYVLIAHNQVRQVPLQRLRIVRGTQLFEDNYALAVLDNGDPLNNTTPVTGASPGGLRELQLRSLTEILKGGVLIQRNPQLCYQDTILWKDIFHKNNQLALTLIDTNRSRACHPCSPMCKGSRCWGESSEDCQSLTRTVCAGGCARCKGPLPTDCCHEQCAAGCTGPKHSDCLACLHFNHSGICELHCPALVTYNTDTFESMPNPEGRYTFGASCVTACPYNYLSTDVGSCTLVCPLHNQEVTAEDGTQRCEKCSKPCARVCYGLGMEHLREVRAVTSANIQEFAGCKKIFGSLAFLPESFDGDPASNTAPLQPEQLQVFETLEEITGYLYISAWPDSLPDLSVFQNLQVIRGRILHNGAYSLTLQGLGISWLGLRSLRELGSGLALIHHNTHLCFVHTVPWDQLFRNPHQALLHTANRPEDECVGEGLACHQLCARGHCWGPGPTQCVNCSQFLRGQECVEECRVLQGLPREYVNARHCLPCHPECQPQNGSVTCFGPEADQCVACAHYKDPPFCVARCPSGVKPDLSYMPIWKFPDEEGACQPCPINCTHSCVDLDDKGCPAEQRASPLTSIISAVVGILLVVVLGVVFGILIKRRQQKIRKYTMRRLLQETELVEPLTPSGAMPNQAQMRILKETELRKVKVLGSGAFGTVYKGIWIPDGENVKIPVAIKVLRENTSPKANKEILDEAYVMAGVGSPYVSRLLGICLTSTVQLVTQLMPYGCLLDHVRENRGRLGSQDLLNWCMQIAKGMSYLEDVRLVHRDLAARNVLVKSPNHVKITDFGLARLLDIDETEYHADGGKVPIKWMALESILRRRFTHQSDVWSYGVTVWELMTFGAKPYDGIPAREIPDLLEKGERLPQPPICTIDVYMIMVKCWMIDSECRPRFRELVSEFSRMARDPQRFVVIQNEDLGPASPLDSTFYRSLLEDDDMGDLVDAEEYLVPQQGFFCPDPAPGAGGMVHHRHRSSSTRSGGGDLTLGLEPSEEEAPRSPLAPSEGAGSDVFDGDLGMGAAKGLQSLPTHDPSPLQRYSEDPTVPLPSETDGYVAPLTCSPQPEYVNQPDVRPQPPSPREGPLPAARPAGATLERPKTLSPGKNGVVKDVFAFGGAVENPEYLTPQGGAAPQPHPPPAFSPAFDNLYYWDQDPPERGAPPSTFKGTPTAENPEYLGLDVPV

[7] = biological target: Receptor tyrosine-protein kinase erbB-2 (Homo sapiens) (UniProt P04626); settings: at 1 µM
[8] = biological target: Receptor tyrosine-protein kinase erbB-4 (Homo sapiens) (UniProt Q15303); settings: at 0.1 µM
Chain of Receptor tyrosine-protein kinase erbB-4 (Homo sapiens) (Q15303 whole entry): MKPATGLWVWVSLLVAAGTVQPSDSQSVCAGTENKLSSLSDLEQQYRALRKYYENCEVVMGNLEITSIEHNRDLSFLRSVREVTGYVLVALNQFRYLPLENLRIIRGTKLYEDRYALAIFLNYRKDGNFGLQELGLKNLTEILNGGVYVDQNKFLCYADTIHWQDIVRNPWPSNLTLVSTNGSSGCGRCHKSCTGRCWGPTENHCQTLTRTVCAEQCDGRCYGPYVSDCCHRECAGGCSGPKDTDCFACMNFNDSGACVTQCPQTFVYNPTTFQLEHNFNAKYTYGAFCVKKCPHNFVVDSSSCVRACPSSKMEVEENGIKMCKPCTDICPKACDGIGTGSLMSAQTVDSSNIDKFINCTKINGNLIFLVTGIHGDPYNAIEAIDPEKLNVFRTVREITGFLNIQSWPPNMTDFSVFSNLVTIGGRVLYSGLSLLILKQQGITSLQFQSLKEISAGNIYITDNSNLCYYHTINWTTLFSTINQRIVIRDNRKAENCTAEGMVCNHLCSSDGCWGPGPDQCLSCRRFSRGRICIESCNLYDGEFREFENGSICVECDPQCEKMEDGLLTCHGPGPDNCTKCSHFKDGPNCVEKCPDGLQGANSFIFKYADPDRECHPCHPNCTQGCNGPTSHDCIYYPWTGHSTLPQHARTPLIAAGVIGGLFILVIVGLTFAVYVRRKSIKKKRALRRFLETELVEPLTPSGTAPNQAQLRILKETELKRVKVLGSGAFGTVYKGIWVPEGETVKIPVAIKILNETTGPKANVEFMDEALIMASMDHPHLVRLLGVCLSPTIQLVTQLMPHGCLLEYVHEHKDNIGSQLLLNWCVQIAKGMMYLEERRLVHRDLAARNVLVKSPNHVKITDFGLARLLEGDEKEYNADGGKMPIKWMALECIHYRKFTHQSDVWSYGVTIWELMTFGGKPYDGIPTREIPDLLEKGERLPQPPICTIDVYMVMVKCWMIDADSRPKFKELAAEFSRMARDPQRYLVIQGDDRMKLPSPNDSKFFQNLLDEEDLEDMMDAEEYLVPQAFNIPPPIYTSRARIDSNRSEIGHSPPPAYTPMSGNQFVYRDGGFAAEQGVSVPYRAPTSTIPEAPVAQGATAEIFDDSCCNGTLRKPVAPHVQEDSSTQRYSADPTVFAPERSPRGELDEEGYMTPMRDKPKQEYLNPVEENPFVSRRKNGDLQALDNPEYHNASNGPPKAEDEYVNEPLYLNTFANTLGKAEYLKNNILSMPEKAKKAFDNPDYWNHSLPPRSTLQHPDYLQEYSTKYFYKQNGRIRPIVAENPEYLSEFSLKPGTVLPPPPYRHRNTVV

[9] = biological target: Receptor tyrosine-protein kinase erbB-4 (Homo sapiens) (UniProt Q15303); settings: at 1 µM
[10] = biological target: Tyrosine-protein kinase Fer (Homo sapiens) (UniProt P16591); settings: at 0.1 µM;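 also: reported figures are averaged percent inhibition of FER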
Chain of Tyrosine-protein kinase Fer (Homo sapiens) (P16591 whole entry, looked up): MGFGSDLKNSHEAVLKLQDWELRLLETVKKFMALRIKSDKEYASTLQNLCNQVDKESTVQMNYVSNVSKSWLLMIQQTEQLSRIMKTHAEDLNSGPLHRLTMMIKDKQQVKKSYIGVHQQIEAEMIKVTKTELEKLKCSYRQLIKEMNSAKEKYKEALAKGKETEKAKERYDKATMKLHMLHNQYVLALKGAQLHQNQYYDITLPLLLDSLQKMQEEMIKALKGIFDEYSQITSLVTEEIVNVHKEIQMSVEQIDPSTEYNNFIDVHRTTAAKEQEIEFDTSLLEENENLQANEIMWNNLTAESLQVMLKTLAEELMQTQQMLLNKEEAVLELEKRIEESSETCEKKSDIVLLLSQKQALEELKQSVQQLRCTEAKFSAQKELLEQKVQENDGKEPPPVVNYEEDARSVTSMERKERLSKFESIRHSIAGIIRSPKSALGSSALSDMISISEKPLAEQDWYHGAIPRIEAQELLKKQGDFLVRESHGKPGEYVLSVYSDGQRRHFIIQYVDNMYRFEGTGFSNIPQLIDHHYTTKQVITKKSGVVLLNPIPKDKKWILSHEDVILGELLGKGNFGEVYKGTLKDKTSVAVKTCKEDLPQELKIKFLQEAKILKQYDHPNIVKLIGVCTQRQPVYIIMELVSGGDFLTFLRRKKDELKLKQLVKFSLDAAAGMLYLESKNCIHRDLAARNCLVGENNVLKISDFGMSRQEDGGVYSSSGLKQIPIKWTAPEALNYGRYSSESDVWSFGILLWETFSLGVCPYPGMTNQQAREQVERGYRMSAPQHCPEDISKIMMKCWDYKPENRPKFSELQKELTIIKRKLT

Structure (SMILES) | inhibition [1] | inhibition [2] | inhibition [3] | inhibition [4] | inhibition [5] | inhibition [6] | inhibition [7] | inhibition [8] | inhibition [9] | inhibition [10]
Cc1ccc(O)cc1Nc1ccnc2ccc(S(C)(=O)=O)cc12 | 86.3% | 96.9% | 97.3% | 91.6% | 95.6% | 4.44% | 5.88% | 20.2% | 52.2% | 4.91%
Oc1cccc(-c2nc(-c3ccccc3)[nH]c2-c2ccncc2)c1 | 26.1% | 9.06% | 19.3% | 6.41% | 9.99% | 4.55% | 3.87% | 12.6% | 19.4% | 3.43%
NS(=O)(=O)c1ccc(NC=C2C(=O)Nc3ccc4ncsc4c32)cc1 | 26.1% | 5.96% | 2.98% | 4.95% | 12.2% | 1.93% | -0.87% | 17.8% | 11.2% | 5.32%
C[C@@H](Oc1cc(-n2cnc3ccc(OCC4CCN(C)CC4)cc32)sc1C(N)=O)c1ccccc1C(F)(F)F | -1.46% | -3.13% | -1.08% | -1.38% | 0.52% | -0.64% | 0.08% | -5.11% | -0.34% | -2.09%
N#Cc1cccc(Nc2nccc(-c3cnn4ncccc34)n2)c1 | 46.2% | 4.19% | 3.9% | 5.63% | 22.5% | 1.23% | 5.3% | 8.57% | 19.1% | 9.92%
CS(=O)(=O)CCNCc1nc(-c2ccc3ncnc(Nc4ccc(OCc5cccc(C(F)(F)F)c5)cc4)c3c2)cs1 | 6.37% | 2.8% | 3.98% | -1.44% | 2.09% | 4.71% | 4.32% | 6.42% | 25.6% | 3.78%
COc1cc(Nc2nccc(-c3cnn4ncccc34)n2)cc(OC)c1 | 40.2% | 3.58% | -3.61% | 2.69% | 25.6% | 2.17% | -0.98% | 5.96% | 8.81% | 11.1%
COc1cccc(-n2ncc3c(N/N=C/c4ccc(C)cc4)ncnc32)c1 | 9.45% | 2.7% | 4.17% | 3.6% | 3.21% | 2.26% | 3.43% | 6.09% | 11.9% | 8.13%
CC(C)c1ccc(Nc2nccc(-c3cnn4ncccc34)n2)cc1 | 14.4% | 6.52% | 2.55% | 4.64% | 2.76% | 0.95% | 3.22% | 8.58% | 11.6% | 5.74%
C[C@@H](Oc1cc(-n2cnc3ccc(OC[C@@H](O)CO)cc32)sc1C(N)=O)c1ccccc1Cl | -2.42% | -1.05% | -0.83% | -3.41% | -0.4% | 0% | 0.61% | -3.03% | -1.55% | -1.75%
COC(=O)Nc1nc2cc(Oc3ccc(NC(=O)Nc4cccc(Br)c4)cc3)ccc2[nH]1 | 80.4% | 5.42% | 7.66% | 9.97% | 26% | 3.03% | 0.8% | 7.14% | 11.2% | 2.5%
COC(=O)c1ccc2c(c1)C(=Cc1cc(Br)c(O)c(Br)c1)C(=O)N2 | 7.02% | 2.1% | 3.26% | 2.41% | 3.68% | -0.98% | 3.44% | 3.22% | 14.2% | -1.52%
Nc1nccc(-c2c(-c3ccc(F)cc3)nn3cc(C(F)(F)F)ccc23)n1 | 5.83% | -0.56% | 3.25% | 0.18% | 1.91% | 2.01% | 3.5% | 2.34% | 11.4% | 5.04%
NC(=O)c1sc(-n2cnc3ccccc32)cc1OCc1ccccc1Br | 10.9% | 4.52% | 6.83% | 1.58% | 3.37% | 0.61% | 3.64% | 3.34% | 9.23% | -0.27%
NC(=O)c1cccc(Nc2nccc(Nc3cccc(F)c3)n2)c1 | 18.1% | 2.13% | 2.83% | -0.22% | 5.23% | 0.04% | 3.14% | 5.37% | 13.2% | -2.66%
CN(C)C(=O)O[C@H]1CN[C@H](C#Cc2cc3ncnc(Nc4ccc(OCc5cccc(F)c5)c(Cl)c4)c3s2)C1 | 14.1% | 4.55% | 5.69% | 2.43% | 3.92% | 4% | 50.4% | 92.5% | 120% | 1.02%
